Assay [1] addresses Glutathione S-transferase omega-1 (Homo sapiens) (UniProt P78417). Briefly: recombinant GSTO1 blockers, retest – biochemical, fluorescence polarization, triplicate, counter-screen for RBBP9 inhibitor project, confirmation (AID 2176;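 active = inhibition above the primary screen's cutoff, its mean inhibition plus 3 SD, cut at about 35% in these data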;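 note: loss of polarization as inhibitors block binding of rhodamine sulfonate ester activity probe; 0% = GSTO1 with DMSO and 100% = wells lacking GSTO1 enzyme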). The conditions noted are these: recombinant GSTO1, probe fluorescence polarization; at 5.96 µM; hits give high values.
The target in assay [2] is Protein phosphatase methylesterase 1 (Homo sapiens) (UniProt Q9Y570). As to the kind of experiment: human PME-1 methylesterase inhibition confirmation – biochemical, fluorescence polarization, FP-Rh probe, triplicate (AID 2171).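 Note: 0% = enzyme with DMSO and 100% = wells lacking PME-1.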 The conditions noted are these: recombinant PME-1, FP-Rh probe fluorescence polarization; at 5.9 µM; hits give high values.
Assay [3] in a line: StAR promoter reporter inhibitors, counter-screen for LRH-1 inverse agonist project, cell-based, luminescence, high throughput (AID 651611; in the data active = inhibition above about 28%). To be noted: StAR promoter luciferase reporter counterscreen, at 3.6 µM, hits give high values.
Assay [4] concerns the target Nuclear receptor subfamily 5 group A member 2 (Homo sapiens) (UniProt O00482). As to the kind of experiment: NR5A2 activity suppression in reporter cells – cell-based, luminescence, confirmation (AID 651613; in the data active = inhibition above about 42%;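 note: HEK293T cells co-transfected with LRH-1 and StAR promoter luciferase reporter; 0% = vehicle wells and 100% = parental cells lacking receptor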). To be noted: cell-based LRH-1 luciferase reporter, inverse agonism; at 3.6 µM; hits give high values. In general terms: A reporter such as luciferase makes a cellular process visible.

Assay [5] has as its target Steroidogenic factor 1 (Homo sapiens) (UniProt Q13285). Briefly: inverse agonism at SF1 nuclear receptor – cell-based, luminescence, high throughput, counter-screen for LRH-1 inverse agonist project (AID 651614; in the data active = inhibition above about 44%;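 note: cells cotransfected with StAR promoter reporter and SF1 expression vector; 0% = vehicle on cells with receptor and 100% = vehicle on cells lacking receptor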). To be noted: cell-based SF1 luciferase reporter, at 3.6 µM, hits give high values. (In general: Counterscreens check selectivity or assay interference.)
Assay [6] in a line: compounds suppressing VP16-driven luciferase signal – cell-based, luminescence, high throughput, counter-screen for LRH-1 inverse agonist project (AID 651615; in the data active = inhibition above about 33%). To be noted: Gal4-VP16 luciferase reporter cells, at 3.6 µM, hits give high values.
Assay [7] addresses Oxysterols receptor LXR-beta (Homo sapiens) (UniProt P55055). As to the kind of experiment: nonspecific reporter activation via LXR – cell-based, luminescence, HEK293, H. contortus campaign, counter-screen for hcDAF-12 agonist project, confirmation (AID 743027;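 active = mean percent activation of the reporter above a cutoff set as the average over tested compounds plus their standard deviation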). To be noted: HEK293 Gal4-LXR tk-luc reporter, 24 h, at 6.8 µM, hits give high values, normalized: DMSO 0%, positive control 100%.

Assay [8] concerns Nuclear hormone receptor DAF-12 (Haemonchus contortus). As to the kind of experiment: hcDAF-12 luciferase reporter activation, retest – cell-based, luminescence, HEK293, lit1-tk-luc, triplicate, confirmation (AID 743032;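 active = mean activation across triplicate tests above the threshold derived from the earlier primary screen, cut at about 5.5% in these data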;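 note: 0% = DMSO only wells and 100% = 3 µM Δ7-dafachronic acid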). The conditions noted are these: HEK293 hcDAF-12 lit1-tk-luc reporter, at 6.8 µM, hits give high values, % of Δ7-dafachronic acid response.
In assay [9] the test system is DAF-12 nuclear receptor (Heterodera glycines), GAL4-LBD fusion. As to the kind of experiment: hgDAF-12 GAL4 fusion reporter activation, retest – cell-based, luminescence, HEK293, GAL4-LBD fusion, confirmation (AID 743050;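 active = mean activation over triplicate wells above the hit cutoff derived from the earlier primary screen, cut at about 11% in these data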;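 note: 0% = DMSO low control and 100% = 2 mM sodium butyrate high control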). The conditions noted are these: HEK293 GAL4-hgDAF12 luciferase reporter, agonist mode; at 6.8 µM; hits give high values; percent of butyrate response.

The target of assay [10] is Oxysterols receptor LXR-beta (Homo sapiens) (UniProt P55055). Briefly: nonspecific reporter activation via LXR – cell-based, luminescence, HEK293, H. glycines campaign, counter-screen for hgDAF-12 agonist project, confirmation (AID 743051;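 active = mean activation of the triplicate above a set limit carried over from the primary screen, none filed active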). To be noted: HEK293 Gal4-LXR luciferase reporter, 24 h; at 6.8 µM; hits give high values.
In assay [11] the target is Nuclear receptor coactivator 1 (Homo sapiens) (UniProt Q15788). Briefly: NCOA1 GAL4-fusion reporter inhibition – cell-based, luminescence, quadruplicate, confirmation (AID 588820;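 active = mean inhibition above 46.68%, the untreated control wells mean plus 3 SD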;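 note: 0% = DMSO wells and 100% = gossypol 36 µM treated wells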). To be noted: HEK293 GAL4-SRC1 luciferase reporter, at 3.6 µM, hits give high values.
The nature of assay [12]: repression of VP16-driven luciferase reporter – cell-based, luminescence, high throughput, counter-screen for SRC1 inhibitor project (AID 588824; in the data active = inhibition above about 25%). To be noted: cell-based VP16 transactivation luciferase luminescence; at 3.6 µM; hits give high values.
The subject of assay [13] is transactivating tegument protein VP16 (Human herpesvirus 1). As to the kind of experiment: compounds suppressing VP16-driven luciferase signal – cell-based, luminescence, single concentration, counter-screen for SRC2 inhibitor project (AID 652007; in the data active = inhibition above about 36%). The conditions noted are these: cell-based VP16 transactivation luciferase reporter, at 8.9 µM, hits give high values.
For assay [14], the target named is Nuclear receptor coactivator 2 (Homo sapiens) (UniProt Q15596). Briefly: inhibition of GAL4-SRC2 driven luciferase expression – cell-based, luminescence, HEK293, triplicate, confirmation (AID 652008;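 active = mean inhibition above 46.5%, the solvent-only control mean plus 3 SD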;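 note: 0% = DMSO-treated cells and 100% = Gossypol at 36 µM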). The conditions noted are these: HEK293 GAL4-SRC2 luciferase reporter, at 8.9 µM, hits give high values.
Assay [15] deals with Nuclear receptor coactivator 3 (Homo sapiens) (UniProt Q9Y6Q9). Briefly: NCOA3 GAL4-fusion reporter inhibition – cell-based, luminescence, quadruplicate, confirmation (AID 588792;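 active = mean inhibition over 43.08%, the solvent-only control mean plus 3 SD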;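 note: 0% = DMSO treated cells and 100% = gossypol at 36 µM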). The conditions noted are these: HEK293 GAL4-SRC3 luciferase reporter, at 3.6 µM, hits give high values.
The subject of assay [16] is transactivating tegument protein VP16 (Human herpesvirus 1), Gal4-VP16 luciferase reporter. As to the kind of experiment: repression of VP16-driven luciferase reporter – cell-based, luminescence, high throughput, counter-screen for SRC3 inhibitor project (AID 588794; in the data active = inhibition above about 30%). To be noted: mammalian cells, at 3.6 µM, hits give high values.

This is an account of results in PubChem BioAssay.

The inhibition is the relative decrease from the control value, in per cent.

Values without a mark were called inactive. The list shows a part of the results. Active and inactive are the calls of the source.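 Rule for the calls, unless noted: active = inhibition above the hit cutoff set in the earlier primary screen (cut at about 27% in these data); inactive = the rest.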

Protein phosphatase methylesterase 1 (Homo sapiens), sequence (Q9Y570 whole entry, looked up): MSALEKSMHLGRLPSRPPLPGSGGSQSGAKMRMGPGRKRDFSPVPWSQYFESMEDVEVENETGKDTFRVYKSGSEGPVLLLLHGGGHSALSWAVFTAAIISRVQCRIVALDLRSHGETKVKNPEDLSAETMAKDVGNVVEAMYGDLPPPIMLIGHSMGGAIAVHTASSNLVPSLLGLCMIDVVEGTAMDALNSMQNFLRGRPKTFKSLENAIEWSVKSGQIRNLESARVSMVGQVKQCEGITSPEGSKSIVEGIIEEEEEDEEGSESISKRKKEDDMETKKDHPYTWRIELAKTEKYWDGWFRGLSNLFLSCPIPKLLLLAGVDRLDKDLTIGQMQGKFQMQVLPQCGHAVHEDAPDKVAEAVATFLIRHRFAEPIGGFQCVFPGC
Steroidogenic factor 1 (Homo sapiens), sequence (Q13285 whole entry, looked up, the tested form may be a part): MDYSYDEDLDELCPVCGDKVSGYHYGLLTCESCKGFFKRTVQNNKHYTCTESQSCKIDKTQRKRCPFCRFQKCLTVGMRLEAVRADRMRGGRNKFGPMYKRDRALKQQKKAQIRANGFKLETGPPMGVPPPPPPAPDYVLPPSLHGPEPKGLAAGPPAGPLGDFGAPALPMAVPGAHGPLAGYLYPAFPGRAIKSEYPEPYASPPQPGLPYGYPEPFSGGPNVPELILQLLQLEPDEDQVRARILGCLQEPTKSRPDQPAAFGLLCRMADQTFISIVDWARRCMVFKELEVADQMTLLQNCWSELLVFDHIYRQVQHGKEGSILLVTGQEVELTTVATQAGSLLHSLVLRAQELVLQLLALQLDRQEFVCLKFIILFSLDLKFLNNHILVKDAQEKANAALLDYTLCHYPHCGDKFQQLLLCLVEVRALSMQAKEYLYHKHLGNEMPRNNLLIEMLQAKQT
Glutathione S-transferase omega-1 (Homo sapiens), sequence (P78417 whole entry, looked up): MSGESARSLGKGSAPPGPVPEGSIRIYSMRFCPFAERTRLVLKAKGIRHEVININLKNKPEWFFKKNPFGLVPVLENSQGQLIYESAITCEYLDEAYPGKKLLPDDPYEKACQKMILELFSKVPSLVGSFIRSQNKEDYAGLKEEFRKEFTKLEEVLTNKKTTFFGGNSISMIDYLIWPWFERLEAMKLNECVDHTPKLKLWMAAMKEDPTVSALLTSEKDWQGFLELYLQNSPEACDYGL
Nuclear receptor subfamily 5 group A member 2 (Homo sapiens), sequence (O00482 whole entry, looked up): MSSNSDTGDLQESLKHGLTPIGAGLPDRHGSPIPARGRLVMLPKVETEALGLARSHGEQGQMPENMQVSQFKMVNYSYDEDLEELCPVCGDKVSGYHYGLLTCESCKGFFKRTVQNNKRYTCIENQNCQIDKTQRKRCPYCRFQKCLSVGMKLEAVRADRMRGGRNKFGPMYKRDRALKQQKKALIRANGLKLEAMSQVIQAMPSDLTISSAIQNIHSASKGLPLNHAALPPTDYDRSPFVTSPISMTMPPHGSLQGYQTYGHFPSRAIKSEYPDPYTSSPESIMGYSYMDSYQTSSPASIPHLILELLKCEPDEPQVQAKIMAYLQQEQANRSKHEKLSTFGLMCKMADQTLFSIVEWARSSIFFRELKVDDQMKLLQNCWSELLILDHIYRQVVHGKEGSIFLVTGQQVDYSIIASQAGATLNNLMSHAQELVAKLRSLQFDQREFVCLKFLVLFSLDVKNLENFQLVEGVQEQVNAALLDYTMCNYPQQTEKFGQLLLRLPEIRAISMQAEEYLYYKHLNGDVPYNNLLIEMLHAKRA
Oxysterols receptor LXR-beta (Homo sapiens), sequence (P55055 whole entry, looked up, the tested form may be a part): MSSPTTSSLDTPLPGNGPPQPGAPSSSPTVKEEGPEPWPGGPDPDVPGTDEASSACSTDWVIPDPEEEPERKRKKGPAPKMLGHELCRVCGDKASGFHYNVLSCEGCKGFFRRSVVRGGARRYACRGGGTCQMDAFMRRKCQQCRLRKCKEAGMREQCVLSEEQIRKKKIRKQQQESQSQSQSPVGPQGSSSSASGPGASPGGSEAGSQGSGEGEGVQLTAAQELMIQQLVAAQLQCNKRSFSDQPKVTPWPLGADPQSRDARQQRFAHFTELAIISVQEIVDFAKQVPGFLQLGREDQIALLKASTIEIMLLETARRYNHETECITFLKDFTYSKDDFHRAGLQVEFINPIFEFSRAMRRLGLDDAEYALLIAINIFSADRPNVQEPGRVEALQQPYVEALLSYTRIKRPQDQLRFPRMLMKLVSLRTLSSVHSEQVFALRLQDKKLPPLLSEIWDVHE
Nuclear receptor coactivator 2 (Homo sapiens), sequence (Q15596 whole entry, looked up, the tested form may be a part): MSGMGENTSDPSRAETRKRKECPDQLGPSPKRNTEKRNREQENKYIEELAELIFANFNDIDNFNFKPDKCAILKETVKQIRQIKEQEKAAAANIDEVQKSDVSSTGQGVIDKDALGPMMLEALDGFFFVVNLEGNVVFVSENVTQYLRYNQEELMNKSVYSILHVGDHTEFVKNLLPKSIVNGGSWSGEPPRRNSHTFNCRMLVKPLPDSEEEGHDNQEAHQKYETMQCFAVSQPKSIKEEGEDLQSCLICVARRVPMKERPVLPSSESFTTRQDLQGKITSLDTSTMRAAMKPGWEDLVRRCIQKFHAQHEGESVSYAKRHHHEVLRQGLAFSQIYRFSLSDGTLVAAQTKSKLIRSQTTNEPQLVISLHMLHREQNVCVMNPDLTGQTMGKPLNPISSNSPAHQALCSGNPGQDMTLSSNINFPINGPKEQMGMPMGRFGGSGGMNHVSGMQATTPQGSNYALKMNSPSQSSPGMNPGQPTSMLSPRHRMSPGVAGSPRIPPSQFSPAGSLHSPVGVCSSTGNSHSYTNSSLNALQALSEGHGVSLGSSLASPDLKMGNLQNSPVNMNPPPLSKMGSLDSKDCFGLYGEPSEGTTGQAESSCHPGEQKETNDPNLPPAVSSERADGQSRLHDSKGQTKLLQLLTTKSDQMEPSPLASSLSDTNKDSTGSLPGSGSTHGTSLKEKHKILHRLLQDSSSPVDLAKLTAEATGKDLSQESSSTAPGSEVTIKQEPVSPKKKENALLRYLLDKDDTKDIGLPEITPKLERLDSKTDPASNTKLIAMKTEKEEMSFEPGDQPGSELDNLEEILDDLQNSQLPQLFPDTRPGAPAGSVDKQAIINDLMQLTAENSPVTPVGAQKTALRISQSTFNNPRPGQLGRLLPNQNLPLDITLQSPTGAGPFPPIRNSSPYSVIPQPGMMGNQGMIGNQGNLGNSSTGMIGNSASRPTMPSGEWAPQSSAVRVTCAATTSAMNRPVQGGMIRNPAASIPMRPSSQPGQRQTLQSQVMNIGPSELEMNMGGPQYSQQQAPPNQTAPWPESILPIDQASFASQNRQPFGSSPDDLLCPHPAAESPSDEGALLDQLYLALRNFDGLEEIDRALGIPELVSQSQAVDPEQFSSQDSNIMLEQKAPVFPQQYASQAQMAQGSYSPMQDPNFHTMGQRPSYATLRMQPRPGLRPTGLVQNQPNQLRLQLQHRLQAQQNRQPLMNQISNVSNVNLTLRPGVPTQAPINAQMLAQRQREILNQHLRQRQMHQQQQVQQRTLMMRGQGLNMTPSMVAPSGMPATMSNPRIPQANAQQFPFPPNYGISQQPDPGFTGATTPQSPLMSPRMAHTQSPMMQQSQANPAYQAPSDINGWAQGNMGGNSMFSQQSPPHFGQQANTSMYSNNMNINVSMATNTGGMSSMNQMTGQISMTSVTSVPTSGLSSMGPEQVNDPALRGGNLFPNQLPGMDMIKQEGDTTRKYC
Nuclear receptor coactivator 1 (Homo sapiens), sequence (Q15788 whole entry, looked up, the tested form may be a part): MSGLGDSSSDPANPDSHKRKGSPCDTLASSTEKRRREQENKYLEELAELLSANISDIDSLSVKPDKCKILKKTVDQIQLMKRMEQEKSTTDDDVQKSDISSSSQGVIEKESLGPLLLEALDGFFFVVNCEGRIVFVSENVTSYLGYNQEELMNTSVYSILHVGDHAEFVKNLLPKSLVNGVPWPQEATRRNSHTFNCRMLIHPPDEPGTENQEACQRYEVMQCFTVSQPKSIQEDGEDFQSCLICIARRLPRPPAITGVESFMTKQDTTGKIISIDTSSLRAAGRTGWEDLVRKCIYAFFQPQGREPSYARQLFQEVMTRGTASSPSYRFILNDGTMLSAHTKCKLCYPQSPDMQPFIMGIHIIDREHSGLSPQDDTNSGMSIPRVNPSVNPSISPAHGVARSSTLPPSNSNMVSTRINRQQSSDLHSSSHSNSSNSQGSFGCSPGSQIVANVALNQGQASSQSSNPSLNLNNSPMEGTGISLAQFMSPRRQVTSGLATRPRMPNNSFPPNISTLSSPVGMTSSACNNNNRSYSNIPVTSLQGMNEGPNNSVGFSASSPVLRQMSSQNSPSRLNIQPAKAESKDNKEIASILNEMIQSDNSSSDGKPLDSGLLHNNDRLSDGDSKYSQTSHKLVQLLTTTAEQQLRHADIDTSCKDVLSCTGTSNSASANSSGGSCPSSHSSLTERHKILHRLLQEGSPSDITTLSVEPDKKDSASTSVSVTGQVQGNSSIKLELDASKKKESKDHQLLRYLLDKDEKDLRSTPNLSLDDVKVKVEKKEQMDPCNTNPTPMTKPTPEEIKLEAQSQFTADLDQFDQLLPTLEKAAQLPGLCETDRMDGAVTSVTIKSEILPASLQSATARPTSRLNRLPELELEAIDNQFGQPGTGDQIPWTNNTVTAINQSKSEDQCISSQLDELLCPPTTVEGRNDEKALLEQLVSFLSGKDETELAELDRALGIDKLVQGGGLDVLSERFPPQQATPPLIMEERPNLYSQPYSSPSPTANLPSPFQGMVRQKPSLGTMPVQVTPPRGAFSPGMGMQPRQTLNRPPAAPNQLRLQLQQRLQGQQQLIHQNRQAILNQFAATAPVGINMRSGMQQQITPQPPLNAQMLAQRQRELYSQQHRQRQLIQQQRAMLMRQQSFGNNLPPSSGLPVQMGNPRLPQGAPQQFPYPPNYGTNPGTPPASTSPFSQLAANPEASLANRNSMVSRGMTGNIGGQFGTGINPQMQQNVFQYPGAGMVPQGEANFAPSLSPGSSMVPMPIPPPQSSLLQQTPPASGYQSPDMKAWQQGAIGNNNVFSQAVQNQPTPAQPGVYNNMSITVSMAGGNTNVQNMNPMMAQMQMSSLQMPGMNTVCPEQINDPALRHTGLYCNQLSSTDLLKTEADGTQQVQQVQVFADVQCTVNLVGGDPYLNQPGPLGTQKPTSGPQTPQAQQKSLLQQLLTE

Consider `CC/C(=N/Nc1ccccc1)c1cnnc(SC)n1`, for which the inhibition in assay [1] is 9.56%.

For `O=[N+]([O-])c1cccc(-c2nc(-c3cccs3)c(-c3cccs3)[nH]2)c1`, the inhibition in assay [2] was 13%; in assay [3], 19.7%; in [4] it was 55% (active); in [5], 42.7% (active); in assay [6] it was -12.5%.

As to `CCOC(=O)c1c(NC(=O)c2ccc(S(=O)(=O)N(C)CC3CCCO3)cc2)sc2c1CC(C)(C)NC2(C)C` (stereo not given), in assay [1], the inhibition was 4.04%.

On to `COc1cccc(/C=N/NC(=O)c2[nH]c(C)c(C(=O)N/N=C/c3cccc(OC)c3O)c2C)c1O`, for which the inhibition in assay [2] is -31.6%; in assay [3], 42.2% (active); in assay [4] it was 24.8%; in assay [5], 17.4%; in assay [6] it was 25.2%.

With `COc1cc(/C=N/Nc2nc3ccccc3s2)ccc1O`, the inhibition in assay [2] was 57.7% (active). Moreover, the activation in [7] was 1.25%; in assay [8] it was 12.4% (active); in assay [9] it was 18.2% (active); in [10], 0.97%.

Consider `Fc1ccc2[nH]c3c(N4CCN(c5ccccc5)CC4)ncnc3c2c1`, for which the inhibition in assay [2] was 26.3% (active); in assay [11], 2.85%; in assay [12], 15.6%.

In the case of `C=CCNC(=O)c1ccccc1SCc1c(C)noc1C`, the inhibition in [1] was 3.92%.

In the case of `Cc1oc2c(c1C(=O)c1ccccc1)C(=O)C(=O)c1ccccc1-2`, the figures for the inhibition in assay [2], in [13] and in [14] were 18.1%, -18.3% and 99.5% (active), respectively.

As for `CCCOc1ccc(/C=N/NC(=S)Nc2ccccc2[N+](=O)[O-])c(O)c1`, the figures for the inhibition in [2], in assay [13] and in assay [14] were 27.9% (active), 74.5% (active) and 84% (active), respectively.

Turning to `c1coc(-c2nc3nc4ccccc4n3nc2-c2ccco2)c1`, in [1], the inhibition was 16.5%.

Regarding `C(=N\Nc1nc2ccccc2[nH]1)/c1cccc2cccnc12`, the inhibition is 60.2% (active) in assay [2]; 44.8% (active) in assay [15]; 8.83% in [16]; 49.4% (active) in [3]; 74% (active) in [4]; 64.3% (active) in assay [5]. Further, the inhibition in assay [6] was 23.9%.
